# Laboratory results as given in the antibiotic and cytotoxicity screens of Wong et al. (2023).
# The campaign covered roughly 39,000 compounds. About 3,300 (8.5%) were called active. The list comes from a sample in which actives are over-represented; it also holds similar structures and randomly drawn compounds.
# Tested on: HepG2
# Assay: cytotoxicity call (relative viability < 0.9)
# Details: 10 µM
row,SMILES,cytotoxicity call
1,C[C@@H]1CCCCO[C@@H](CN(C)C(=O)c2ccccc2)[C@H](C)CN([C@H](C)CO)C(=O)c2cc(NC(=O)c3ccccc3)ccc2O1,inactive
2,Cc1noc(C)c1NC(=O)N(C)C[C@@H]1Oc2ccc(NC(=O)Nc3cccc4ccccc34)cc2C(=O)N([C@H](C)CO)C[C@@H]1C,inactive
3,Cc1ccc(S(=O)(=O)N(C)C[C@H]2Oc3cc(C#Cc4ccncc4)ccc3S(=O)(=O)N([C@H](C)CO)C[C@@H]2C)cc1,active
4,C[C@@H]1CN([C@@H](C)CO)C(=O)c2c(c3ccccc3n2C)-c2ccccc2CO[C@H]1CN(C)S(C)(=O)=O,inactive
5,C[C@@H]1CCCCO[C@@H](CN(C)C(=O)Nc2ccccc2)[C@@H](C)CN([C@H](C)CO)C(=O)c2cc(NC(=O)CCCCCC(=O)Nc3ccccc3N)ccc2O1,inactive
6,CC(C)(C)[C@H]1CCc2c(sc3nc(-c4ccccc4)cn23)C1,inactive
7,COc1ccc(-c2cc(=O)c3c(O)c(OC)c(OC)c(OC)c3o2)cc1,active
8,COc1ccc(CN(C)C[C@@H]2OCCCC[C@@H](C)Oc3ccc(NC(=O)Nc4ccc5c(c4)OCO5)cc3C(=O)N([C@@H](C)CO)C[C@@H]2C)cc1,active
9,C[C@@H]1CN([C@H](C)CO)C(=O)c2cc(NS(=O)(=O)c3ccc(F)cc3)ccc2O[C@@H](C)CCCCO[C@@H]1CN(C)Cc1ccc2c(c1)OCO2,inactive
10,COc1ccc(C(C)(C)N)cc1OC,inactive
11,COc1ccc(CN(C)C[C@H]2Oc3ccc(NC(=O)Nc4cccc5ccccc45)cc3CC(=O)N([C@@H](C)CO)C[C@@H]2C)cc1,active
12,C[C@@H]1CN([C@H](C)CO)C(=O)c2cccc(NC(=O)CCCCCC(=O)Nc3ccccc3N)c2O[C@H]1CN(C)Cc1ccccc1,inactive
13,COc1ccc(CN(C)C[C@H]2Oc3ccc(NS(C)(=O)=O)cc3CC(=O)N([C@H](C)CO)C[C@@H]2C)cc1,inactive
14,OCCN1CNC(=S)NC1,inactive
15,C[C@H](CO)N1C[C@H](C)[C@H](CN(C)S(=O)(=O)c2ccc(F)cc2)Oc2cc(C#Cc3ccc(F)cc3)ccc2S1(=O)=O,inactive
16,CNC[C@@H]1OCCCC[C@@H](C)Oc2ccc(NC(=O)c3ccncc3)cc2C(=O)N([C@H](C)CO)C[C@@H]1C,inactive
17,COc1ccc2c3c([nH]c2c1)[C@H](CO)N(C[C@]13CCN(CC1)C(=O)c1cccnc1)C(=O)c1cccnc1,inactive
18,COc1ccc(S(=O)(=O)N(C)C[C@H]2Oc3ncc(Br)cc3C(=O)N([C@@H](C)CO)C[C@@H]2C)cc1,inactive
19,COc1ccc(NC(=O)N(C)C[C@H]2OCCCC[C@H](C)Oc3ccc(NC(=O)Nc4ccccc4)cc3C(=O)N([C@H](C)CO)C[C@@H]2C)cc1,inactive

row,SMILES,cytotoxicity call
1,CC(C)NC(=O)Nc1ccc2c(c1)CC(=O)N([C@H](C)CO)C[C@H](C)[C@H](CN(C)C(=O)NC1CCCCC1)O2,inactive
2,C[C@H](CO)N1C[C@H](C)[C@@H](CN(C)C(=O)NC2CCCCC2)Oc2cc(-c3cccnc3)ccc2S1(=O)=O,inactive
3,COc1ccc(CN(C)C[C@@H]2Oc3ccc(NS(=O)(=O)c4cn(C)cn4)cc3CC(=O)N([C@@H](C)CO)C[C@@H]2C)cc1,inactive
4,C[C@@H]1CN([C@H](C)CO)C(=O)c2cc(NC(=O)Nc3ccc4c(c3)OCO4)ccc2O[C@@H]1CN(C)Cc1ccc(-c2ccccc2)cc1,active
5,COc1ccc(CN(C)C[C@H]2OCCCC[C@@H](C)Oc3ccc(NC(=O)Nc4cccc5ccccc45)cc3C(=O)N([C@H](C)CO)C[C@H]2C)cc1,inactive
6,COC(=O)[C@H](Cc1ccccc1)N1CC2=C[C@@H]([C@@H](O)CCn3cc(C(=O)NO)nn3)n3c(=O)n(C)c(=O)n3[C@@H]2[C@@H](C2CC2)O1,inactive
7,C[C@@H]1CN([C@@H](C)CO)C(=O)c2cc(NC(=O)Nc3ccc(F)cc3)ccc2O[C@@H](C)CCCCO[C@H]1CN(C)Cc1ccc(Cl)c(Cl)c1,inactive
8,C[C@@H]1CCCCO[C@@H](CN(C)Cc2ccc(Cl)c(Cl)c2)[C@@H](C)CN([C@H](C)CO)C(=O)c2cc(NS(=O)(=O)c3cccs3)ccc2O1,inactive
9,Cc1ccc(S(=O)(=O)Nc2ccc3c(c2)C(=O)N([C@H](C)CO)C[C@H](C)[C@@H](CN(C)S(=O)(=O)c2ccc(Cl)cc2)OCCCC[C@H](C)O3)cc1,active
10,C[C@@H]1CN([C@H](C)CO)C(=O)Cc2cc(NC(=O)CCC(F)(F)F)ccc2O[C@@H]1CN(C)Cc1ccc(Oc2ccccc2)cc1,active
11,C[C@H](CO)N1C[C@H](C)[C@@H](CN(C)Cc2ccc(Cl)c(Cl)c2)Oc2ccc(NC(=O)C3CCCCC3)cc2C1=O,inactive
12,Cc1ccc(S(=O)(=O)N(C)C[C@@H]2OCCCC[C@H](C)Oc3ccc(NC(=O)Cc4ccccc4)cc3C(=O)N([C@H](C)CO)C[C@H]2C)cc1,inactive
13,C[C@@H]1CN([C@@H](C)CO)C(=O)c2cc(NC(=O)C3CCCCC3)ccc2O[C@@H](C)CCCCO[C@H]1CN(C)CC1CCCCC1,active
14,C[C@@H]1CN([C@H](C)CO)S(=O)(=O)c2ccc(C#Cc3cccc(F)c3)cc2O[C@H]1CN(C)S(=O)(=O)c1cn(C)cn1,inactive
15,C[C@H](CO)N1C[C@H](C)[C@@H](CN(C)C(=O)c2ccncc2)Oc2ncc(C#CC3CCCCC3)cc2C1=O,inactive
16,C[C@H](CO)N1C[C@H](C)[C@H](CN(C)C(=O)Nc2ccnc(N3CCOCC3)c2)OCc2cnnn2CCCC1=O,inactive
17,C[C@@H]1CCCCO[C@@H](CN(C)C(=O)Nc2cccc3ccccc23)[C@@H](C)CN([C@H](C)CO)C(=O)c2cc(NS(=O)(=O)c3ccc(F)cc3)ccc2O1,inactive
18,CC(/C=C/C(=O)NO)=C\c1ccccc1OCc1cn(CC[C@@H]2OC(=O)[C@H](Cc3ccccc3)N3CC4=C[C@@H](C5CC5)n5c(=O)n(C)c(=O)n5[C@H]4[C@H]23)nn1,inactive
19,C[C@@H]1CCCCO[C@@H](CN(C)Cc2ccc(C(F)(F)F)cc2)[C@H](C)CN([C@H](C)CO)C(=O)c2cc(NC(=O)Nc3ccc4c(c3)OCO4)ccc2O1,active
